# Source: PubChem BioAssay (several laboratories)
# Compounds with a hit are over-represented: about 8.9% of the library has one in this group of screens.
# M1 antagonist – blocks the rat M1 muscarinic receptor response to acetylcholine. P08482. CHO-M1 cells, Fluo-4 calcium, ACh EC80 antagonist mode; stronger effect = lower value. B-score at 10 µM. hit rate 3.4% among 64,000. AID 628;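 active = calcium fluorescence response, raw or row-and-column corrected B-score, differing from the plate sample mean either way at a set confidence level, mostly lower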
# M1 agonist – agonists of M1 muscarinic receptor; CHO-M1 cells, Fluo-4 calcium fluorescence, agonist mode; stronger effect = higher value; B-score at 10 µM; hit rate 3% among 64,000;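 active = fluorescence rise, raw or as B-score row- and column-corrected plate score, outside the 99.7% band of its plate's samples, either direction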
# mHtt clearance – mutant huntingtin protein clearance. HeLa Exon1htt(103Q)mCFP, aggregate imaging; zero = plate's median compound well. inhibition, % at 1.5 µM. hit rate 0.42% among 47,000. AID 853;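 active = inhibition of aggregate fluorescence above about 70%, also judged a hit by eye on the cell image, limit read from the data, passing the limit was not always enough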;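 also: cells exposed to compound for three days before fixation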
# WNV NS2B-NS3 inh – WNV NS2B-NS3 proteinase inhibition; z-score (test concentration not listed); hit rate 0.18% among 65,000; WNV NS2B-NS3 protease, fluorogenic substrate Ex360/Em465; stronger effect = lower value; P06935; in the data active = z-score below about -3
# D1 mod – D1 dopamine receptor (human) allosteric modulation; hit rate 5.9% among 58,000; HEK293 D1, CRE-luciferase, dopamine EC30 potentiation; actives deviate in either direction; B-score at 10 µM;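 active = luminescence count or its row- and column-corrected plate score outside the 99.7% band of the plate's sample wells, on either side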
# Target sequence (P21728 whole entry, looked up): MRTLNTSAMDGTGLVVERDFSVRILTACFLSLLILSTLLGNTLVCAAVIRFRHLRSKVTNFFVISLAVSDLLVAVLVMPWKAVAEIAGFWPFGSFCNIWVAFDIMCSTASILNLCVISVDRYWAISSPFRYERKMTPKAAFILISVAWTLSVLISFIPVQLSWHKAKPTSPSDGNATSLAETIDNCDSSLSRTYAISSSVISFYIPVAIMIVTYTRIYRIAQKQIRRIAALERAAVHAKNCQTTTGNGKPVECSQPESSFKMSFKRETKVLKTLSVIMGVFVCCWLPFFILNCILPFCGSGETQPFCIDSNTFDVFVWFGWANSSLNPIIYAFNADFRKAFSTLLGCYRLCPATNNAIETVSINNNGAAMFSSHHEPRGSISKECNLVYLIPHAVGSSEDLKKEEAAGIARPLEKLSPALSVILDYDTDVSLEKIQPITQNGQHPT
# D1 mod confirm – D1 receptor (human) allosteric modulation, confirmed. shares compounds with D1 mod. HEK293 D1 CRE-luciferase, dopamine EC30 potentiation; stronger effect = higher value. luminescence at 10 µM. hit rate 88% among 2,200;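 active = luminescence in either of two replicates above the same-plate mean plus 3 SD of the low-dose dopamine control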
# D1 no dopamine – secondary test of D1 modulators: activity without dopamine | luminescence at 10 µM | HEK293 D1 CRE-luciferase, luminescence, no dopamine; stronger effect = higher value | AID 646 | hit rate 0.8% among 1,900 | shares compounds with D1 mod; in the data active = luminescence above about 3900
# Isoprot counter – alters isoproterenol CRE-luciferase response in HEK293 cells; shares compounds with D1 mod; HEK293 D1 CRE-luciferase, isoproterenol EC30 counter-screen; calls only at 10 µM; hit rate 63% among 2,200; AID 647;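 active = luminescence in either replicate above plate mean of wells with a partly effective reference agonist dose plus 3 SD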;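 also: isoproterenol raises cAMP through native beta-adrenoceptor Gs so signal bypasses D1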
# * marks the source's active call; other numbers are inactive results; i = inactive; nt = no result shown; + = active, no number.
SMILES,M1 antagonist,M1 agonist,mHtt clearance,WNV NS2B-NS3 inh,D1 mod,D1 mod confirm,D1 no dopamine,Isoprot counter
CCOc1ccc(Nc2oc(-c3cccs3)nc2C#N)cc1,0.41,0.011,nt,-0.75,5.8*,11044*,1540,+
Cc1nc2sc(C(c3cccc(F)c3)N3CC(C)OC(C)C3)c(O)n2n1 (stereo not given),0.2,-0.026,6,1.3,1.3,nt,nt,nt
COc1ccc(OC)c(C(=O)COC(=O)C2CC3CCCC(C2)C3=O)c1 (stereo not given),-0.62,0.32,nt,-0.16,2.2*,9744*,1720,i
COc1cccc(N2C(=O)C3ON(c4ccccc4)C(c4cccs4)C3C2=O)c1 (stereo not given),-0.4,0.11,-26,0.3,15*,6168*,1676,i
CCC1Oc2ccc(C)cc2N(CC(=O)N(Cc2ccc3c(c2)OCO3)CC2CCCO2)C1=O (stereo not given),-0.39,1.1,16,0.13,0.075,nt,nt,nt
CCSC(C)CC1C/C(=N/O)c2c(CC)noc2C1 (stereo not given),nt,nt,nt,0.42,5.3*,8312*,1736,i
COc1ccc2nc(SCC(=O)N(C)C3CCCCC3)c(C#N)cc2c1,0.053,-0.27,nt,0.7,2.4,nt,nt,nt
CCSc1nc2c(c(=O)n1CC)SC(C)C2 (stereo not given),0.6,0.1,nt,0.07,5.5*,12712*,1732,i
CC(c1ccccc1)N1CNc2c(c(=O)n(C)c(=O)n2C)C1 (stereo not given),-0.81,-1.1,-5,2.3,0.63,nt,nt,nt
CCC(=O)N1CCN(c2ccc(Cl)cc2NC(=O)Cc2ccccc2)CC1,0.71,0.019,11,-1.1,-0.061,nt,nt,nt
Clc1ccc(Cn2ncc3c(N4CCCC4)ncnc32)cc1,nt,nt,5,0.9,4.7*,13228*,1420,+
O=C(CCC(=O)Nc1nnc(C2CCCCC2)s1)NCc1cccs1,-0.023,-0.39,nt,-0.31,3.8*,5740,1656,i
O=C(O)c1cn(-c2ccccc2)nc1-c1ccncc1,0.044,0.028,nt,-0.41,nt,nt,nt,nt
CCC(C)c1cc(S(=O)(=O)N2CCOCC2)ccc1OC (stereo not given),0.32,0.62,-75,0.82,9.5*,11376*,nt,+
CNC(=O)CSc1nnc(-c2ccco2)n1-c1ccccc1OC,-0.0048,0.0063,nt,1,nt,nt,nt,nt
CCCCOc1ccccc1NC(=O)c1ccco1,-0.11,-1,-4,-0.34,1.3,nt,nt,nt
COC(=O)c1cc(NC(=O)CCc2c(C)nc3ncnn3c2C)cc(C(=O)OC)c1,-0.088,-0.028,0,0.0022,5.2*,5564,nt,i
COc1ccc(Cn2c(N)c(C#N)c3nc4ccccc4nc32)cc1OC,0.23,-0.94,-9,-0.09,5.1*,11232*,1656,+
COc1cccc(N2CC(C(=O)Nc3ccc(C(=O)OC(C)C)cc3)CC2=O)c1 (stereo not given),nt,nt,45,0.37,0.57,nt,nt,nt
CCCCNC(=O)Nc1ccc(Br)cn1,0.3,0.075,nt,1.3,7.2*,12048*,1684,i
CCOc1ccc(C(=O)OCC(=O)NCc2ccco2)cc1OCC,0.059,-0.31,nt,-0.8,7.7*,12216*,1596,+
CCc1cccc2c(C#N)cn(CC(=O)NCCOC)c12,0.81,0.54,-6,0.77,3*,4856,1524,i
COc1ccc(-c2nnn(CC(=O)N(C3CCCC3)C(C)C(=O)NC3CCCC3)n2)cc1OC (stereo not given),-1.1,-0.86,nt,1.1,3.6*,6476*,nt,i
CCOC(=O)C1CCN(CC(=O)Nc2c(C(=O)OC)[nH]c3cccc(Cl)c23)CC1,0.085,1.3,-40,0.41,3.7*,9896*,1640,+
CCn1c(=O)cc(SCC(=O)N2CCOCC2)c2ccccc21,-1.1,-0.61,-186,-0.44,-0.6,nt,nt,nt
SMILES,M1 antagonist,M1 agonist,mHtt clearance,WNV NS2B-NS3 inh,D1 mod,D1 mod confirm,D1 no dopamine,Isoprot counter
O=C(c1cnn2c(C(F)(F)F)cc(-c3ccc4c(c3)OCO4)nc12)N1CCCCC1,-1.2,0.014,-32,-0.79,2.3,nt,nt,nt
CCN(CC)CCOC(=O)C1(c2ccccc2)CCCC1,nt,nt,14,nt,nt,nt,nt,nt
C=C(C)C(=O)OC1(C(F)(F)F)Oc2cc(C)ccc2NC1=O (stereo not given),nt,nt,12,nt,nt,nt,nt,nt
COc1ccc(C(=O)OCC(=O)NCc2ccco2)cc1OC,0.98,0.29,nt,-0.12,1.1,nt,nt,nt
O=C(CSc1nc2ccccc2c(=O)n1CC1CCCO1)NCC1CCCO1 (stereo not given),0.53,0.1,31,0.74,0.076,nt,nt,nt
COc1ccc2c(CSc3nc4nc(C)cc(C)n4n3)cc(=O)oc2c1,-0.5,-0.051,51,-0.81,1.5,nt,nt,nt
CCOC(=O)C1CCCCN1Cc1cc(Cl)ccc1O (stereo not given),-0.041,0.074,nt,-0.86,4*,8896*,nt,+
COc1cc2c(cc1OC)-c1cc(NC3CCCC3)nc(=O)n1CC2,0.037,-0.25,12,-0.45,8.5*,14200*,1764,+
C=CC[n+]1c(-c2ccc(OC)c(OC)c2)csc1NNC(=O)Nc1ccccc1,nt,nt,16,nt,nt,nt,nt,nt
CCOC(=O)CSc1nnc(-c2ccco2)n1-c1ccc(C)cc1,-0.25,0.35,29,-1.5,4.3*,5532,nt,+
O=C1OC(N2CCN(C(=O)C3CCCO3)CC2)c2ccccc21 (stereo not given),-0.89,0.023,nt,-0.22,-0.51,nt,nt,nt
O=C(O)Cn1cnc2ccccc2c1=O,nt,nt,-16,nt,nt,nt,nt,nt
CN1C(=O)N2CN(C3CCCCC3)CN3C(=O)N(C)C1C23 (stereo not given),1.1,-0.69,nt,2.5,-0.27,nt,nt,nt
C/C=C/Cn1c(N(C)Cc2ccccc2)nc2c1c(=O)[nH]c(=O)n2C,0.25,1.5,nt,-0.74,7.3*,21832*,1976,+
O=C(OCCCCN1C(=O)c2ccccc2C1=O)c1n[nH]c2ccccc12,-0.96,-0.56,18,0.06,5.1*,7836*,1704,i
N#Cc1ccc(CSc2ncnc3c2cnn3Cc2ccccc2)cc1,0.071,-0.53,nt,-0.0079,0.82,nt,nt,nt
CCCCCn1c(N)c(C#N)c2nc3ccccc3nc21,-0.41,0.56,-32,0.47,5*,13676*,1656,i
O=S(=O)(NCC1CCCO1)c1ccc(S(=O)(=O)N(Cc2ccccc2F)C2CCCCC2)cc1 (stereo not given),nt,nt,-7,nt,nt,nt,nt,nt
O=C(c1cccn2c(=O)c3cc(Cl)ccc3nc12)N1CCN(Cc2ccc3c(c2)OCO3)CC1,-0.0029,2.4,nt,-0.7,3*,6868*,1600,i
CC(=O)Nc1ccc(C(=O)n2nc(C)cc2C)cc1,-0.73,-0.5,nt,-0.3,-0.42,nt,nt,nt
O=C1N(CN2CCN(c3cccc(Cl)c3)CC2)c2ccccc2C12OCCCO2,0.1,0.17,nt,-2,2.4*,3096*,1476,i
Cc1ccc(Cn2ccc(NC(=O)c3cc(CC(C)C)on3)n2)cc1,-0.6,0.34,nt,0.04,-0.25,nt,nt,nt
Cc1c(NC(=O)CSc2nnnn2C)c(=O)n(-c2ccccc2)n1C,nt,nt,-23,nt,nt,nt,nt,nt
CCCn1c2ccccc2c2nc3ccccc3nc21,0.41,1.1,nt,0.05,5.7*,12892*,1720,+
